Compound activity deposited in PubChem BioAssay by National Center for Advancing Translational Sciences (NCATS).
Compounds with a hit are over-represented: about 0.52% of the library has one in this group of screens.
GLS inhibitor – blocks human kidney-isoform glutaminase activity; O94925; GLS enzymatic activity, qHTS titration; Potency, µM (highest dose often 45.5 µM), inactives show top-dose activity change, negative = inhibition, hits mostly inhibitors; hit rate 0.21% among 410,000; also: potency is read from the fitted curve at half-maximal effect; % is scaled to controls: 0 for no effect and ±100 for the full control effect
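Human kidney-isoform GLS in 45 mM KH2PO4 pH 8.2, 0.02% Tween-20, with compound, started with 1mM L-Glutamine (added stock). Glutamate oxidase/HRP/Amplex red coupled fluorescence read at start and after 30 min at RT.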
USP2a inh – USP2a (human) protease inhibition; O75604; hit rate 0.01% among 330,000; Potency, µM (series often up to 38.3 µM), without a hit: top-dose activity change, negative = inhibition, hits mostly inhibitors; USP2 core, Ub-CHOP2 coupled fluorogenic reporter, 485/531; AID 463254;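 also: potency is read from the fitted curve at half-maximal effect; plate controls were DMSO wells for no effect and full inhibition by NEM control for full effect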
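Deubiquitinase activity read as fluorescence (485/531 nm) after Ub-CHOP2 cleavage activates the enterokinase reporter on its substrate; USP2 core 10nM, Ub-CHOP2 and substrate 25nM each, 30min compound preincubation then 60min RT; data normalized to NEM, curves fitted.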
GCN5L2 inh-1 – blocks human GCN5L2 histone acetyltransferase. Q92830. GCN5L2 HAT assay, ThioGlo1 CoA-SH fluorescence. Potency, µM (series often up to 58.9 µM), for the others: at the highest dose activity change, negative = inhibition, hits mostly inhibitors. hit rate 0.21% among 390,000. AID 504327; also: potency is read from the fitted curve at half-maximal effect; % is scaled to controls: 0 for no effect and ±100 for the full control effect
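Free CoA generated was detected with ThioGlo1 (50uM) fluorescence at Ex340nm/Em540nm, read immediately and after 20 min at room temperature. Enzyme, 20 nM in HEPES pH 7.5 buffer, saw compounds 15 min before adding 75uM H3(1-25) peptide and 70uM acetyl-CoA.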
PGK inhibitor – T. brucei PGK inhibition | P07378 | PGK/GAPDH coupled, Kinase-Glo luminescence, 60 min | Potency, µM (doses to about 57.5 µM), inactives show at the top dose activity change, negative = inhibition, most hits filed as inhibitors | hit rate 0.043% among 380,000 | AID 602233; also: potency is read from the fitted curve at half-maximal effect; % is scaled to controls: 0 for no effect and ±100 for the full control effect; nearly all actives have a fitted effect of over 60% in size
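Recombinant glycosomal PGK reaction used 1,3-bisphosphoglycerate generated in-well by GAPDH (100nM final) in 100mM TEA pH 7.6, 5mM MgCl2, 0.01% Tween-20. After 60 minutes at room temperature, ATP was read by Kinase-Glo Plus luminescence end-point.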
Tb PFK block – blocks T. brucei phosphofructokinase. hit rate 0.17% among 330,000. T. brucei PFK, ADP-Glo luminescence. O15648. Potency, µM (highest dose often 57.5 µM), for inactives: at the top dose activity, negative = inhibition, most hits filed as inhibitors;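 also: potency is read from the fitted curve at half-maximal effect; 0% = uninhibited 1x PFK enzyme wells and -100% = no-enzyme wells; nearly all actives have a fitted effect of over 60% in size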
Target sequence (O15648 whole entry, looked up): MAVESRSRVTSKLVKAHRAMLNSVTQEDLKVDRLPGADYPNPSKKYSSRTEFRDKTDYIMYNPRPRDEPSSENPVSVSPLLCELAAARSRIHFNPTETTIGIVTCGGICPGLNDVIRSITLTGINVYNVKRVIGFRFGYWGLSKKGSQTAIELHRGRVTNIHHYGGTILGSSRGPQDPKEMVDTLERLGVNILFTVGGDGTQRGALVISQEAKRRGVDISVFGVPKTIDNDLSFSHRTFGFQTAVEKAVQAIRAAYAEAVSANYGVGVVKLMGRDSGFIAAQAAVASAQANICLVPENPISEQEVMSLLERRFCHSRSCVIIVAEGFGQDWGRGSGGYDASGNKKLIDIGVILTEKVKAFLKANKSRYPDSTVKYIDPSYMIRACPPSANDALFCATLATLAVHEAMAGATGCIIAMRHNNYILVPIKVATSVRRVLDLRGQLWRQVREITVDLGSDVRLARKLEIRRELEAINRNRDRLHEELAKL
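Luminescent ADP detection (ADP-Glo, two-step: ATP depletion then ADP-to-ATP conversion for luciferase) reported PFK activity after 45 min room-temperature reaction of 1.25 nM enzyme with 0.5 mM F6P and 0.1 mM ATP at pH 8.0.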
GCN5L2 inh-2 – confirmation of human GCN5L2 histone acetyltransferase inhibitors | Potency, µM, actives largely listed as inhibitors | shares compounds with GCN5L2 inh-1 | GCN5L2 HAT, ThioGlo1 CoA fluorescence, 20 min | hit rate 70% among 140
GLS confirm – glutaminase (human) inhibition, hit confirmation; biochemical glutaminase enzyme inhibition assay; shares compounds with GLS inhibitor; 35 tested, under 10 active; Potency, µM (highest dose often 46.1 µM), for the others: at the top dose activity change, negative = inhibition, most hits filed as inhibitors; AID 624261; calls by dose curve
HRP GOx counter – counter-screen for glutaminase inhibitors: HRP coupled enzyme inhibition; shares compounds with GLS inhibitor; HRP/glutamate oxidase coupled Amplex Red fluorescence counterscreen; activity change, negative = inhibition, % at 46.1 µM; 35 tested, under 10 active; AID 624262
HEK293 tox – reduces HEK-293 viability in glutaminase inhibitor counter-screen | shares compounds with GLS inhibitor | HEK-293 viability, CellTiter-Glo luminescence, 24 h | activity change, negative = cytotoxicity, % at 46.1 µM | 35 tested, under 10 active | AID 624264
Numbers without * were called inactive; i = inactive; ? = inconclusive; / = not tested or not shown; [ ] = remark or other dose. Unless noted, calls follow the shape of the dose curve; as a rule, active = well fitted curve in the direction sought with a large enough effect; inconclusive = small, poorly fitted or top-dose-only effect, or another doubt; inactive = no such curve, though single readings can be large; an effect the other way counts as inactive or inconclusive.

SMILES	GLS inhibitor	USP2a inh	GCN5L2 inh-1	PGK inhibitor	Tb PFK block	GCN5L2 inh-2	GLS confirm	HRP GOx counter	HEK293 tox
Cc1ccc(-c2cnc(-c3ccncc3)o2)cc1	17%	0%	?	-7%	-2%	18*	/	/	/
CCN(CC)c1ccc(NC(=O)COc2ccccc2C#N)cc1S(=O)(=O)Nc1ccccc1OC	?	-1%	0%	-5%	-7%	/	-1%	-3	-10
COC(=O)c1c(-c2cccs2)csc1NC(=O)COc1ccc(C(C)C)cc1	-18%	/	-28%	/	/	/	/	/	/
O=C(Nc1ccc(F)c(Cl)c1)NC1CC1	-4%	1%	3%	-4%	?	/	/	/	/
Nc1ccc2nn(-c3cccc4ccccc34)nc2c1	-3%	-1%	?	-5%	0%	23*	/	/	/
COc1ccc(C(=O)Nc2c(O)ccc3ccccc23)cc1OC	-29%	/	/	-5%	/	/	/	/	/
COc1ccc(S(=O)(=O)Nc2c(O)ccc3ccccc23)cc1OC	?	/	/	-3%	/	/	-7%	?	-10
COc1ccc(-c2nc(SCC(=O)NCCCc3ccccc3)n[nH]2)cc1	6%	/	-5%	8%	/	/	/	/	/
O=C(Nc1cccc(C(F)(F)F)c1)Oc1ccccc1N1CCOCC1	20%	1%	-1%	-2%	1%	/	/	/	/
CCc1ccc(CNC(=O)c2sc3ncccc3c2-n2c(C)ccc2C)cc1	-19%	/	-8%	-7%	/	/	/	/	/
O=S(=O)(O)c1ccc2c(N=Nc3ccc(S(=O)(=O)O)c4ccccc34)c(O)c(S(=O)(=O)O)cc2c1	0%	/	-9%	/	/	/	/	/	/
Cc1ccc(N2C(=O)C3C4C=CC(CC4)C3C2=O)cc1[N+](=O)[O-] (stereo not drawn)	-10%	2%	?	-8%	?	16*	/	/	/
Cc1cc2nc(-c3ccc[nH]c3=O)[nH]c2cc1C	-5%	2%	28µM*	i	-12%	36*	/	/	/
COc1ccc(S(=O)(=O)Nc2cccc3ccc(O)cc23)cc1	11µM*	/	/	0%	/	/	-3%	?	?
Cc1ccc(S(=O)(=O)Nc2ccccc2/C=N/c2nc3ccccc3n2C)cc1	?	-2%	-22%	-1%	2%	/	?	7	-7
CCC(Sc1nc(-c2ccccc2)[nH]c1S(=O)(=O)c1ccc(C)cc1)C(=O)O (stereo not drawn)	6%	/	-2%	9%	/	/	/	/	/
O=S(=O)(Nc1ccccc1O)c1cccc2cccnc12	?	1%	1%	7%	-15%	/	-3%	?	-5
Cc1ccc(S(=O)(=O)/N=C2/NC(=O)/C(=C\c3cc(Br)cc(Br)c3O)S2)cc1	?	-22%	16µM*	?	?	11*	/	/	/
CCOC(=O)N1CCc2c(sc(NCc3ccc(N(C)C)cc3)c2C(=O)Nc2ccc(OC)cc2)C1	5%	/	-6%	-8%	/	/	/	/	/
O=C1OC2(c3ccc(O)cc3Oc3cc(O)ccc32)c2ccccc21	3%	/	?	/	/	/	/	/	/
CC(C)=CCC/C(C)=C\CC/C(C)=C\CC/C(C)=C\CC1=C(C)C(=O)c2ccccc2C1=O	-12%	/	/	/	/	/	/	/	/
COC/C=C/C1=CC2=CC(=O)C(C)(OC(=O)c3cnc4ccccc4n3)C(=O)C2=CN1c1ccccc1 (stereo not drawn)	-16%	-1%	-13%	7%	5%	/	/	/	/
O=C(Nc1ccccc1O)c1cccc(S(=O)(=O)Nc2ccccc2O)c1	10µM*	/	/	-5%	/	/	?	?	1
COC(=O)c1cccc(Nc2c(-c3ccc(OC)cc3)nc3nc[nH]n23)c1	?	/	-6%	i	/	/	/	/	/
O=C(O)C1=CC[C@@H](c2ccc(Cl)cc2)N(S(=O)(=O)c2ccc(Cl)cc2)[C@H]1c1ccc(Br)cc1	4%	-14%	25µM*	-1%	1%	18*	/	/	/
SMILES	GLS inhibitor	USP2a inh	GCN5L2 inh-1	PGK inhibitor	Tb PFK block	GCN5L2 inh-2	GLS confirm	HRP GOx counter	HEK293 tox
CCOC(=O)CC(NS(=O)(=O)c1ccc2[nH]cc(C(=O)O)c(=O)c2c1)c1ccc(OCC)c(OC)c1 (stereo not drawn)	16µM*	0%	-19%	?	?	/	21µM*	6	-1
CCN(CC)c1ccc(N)cc1S(=O)(=O)Nc1ccccc1OC	7.1µM*	2%	-25%	2%	?	/	-5%	?	3
COC(=O)c1cc(NC(=O)c2ccc3c(c2)N(Cc2cccc(Cl)c2)C(=O)c2ccccc2S3=O)cc(C(=O)OC)c1 (stereo not drawn)	2%	/	-7%	2%	/	/	/	/	/
Cc1ccc(NS(=O)(=O)c2cc(C(=O)O)ccc2Cl)cc1	11µM*	3%	-5%	2%	1%	/	?	-3	-5
COc1ccc(-c2coc3cc(O)ccc3c2=O)c(OC)c1O	/	/	-12%	/	/	/	/	/	/
COc1ccc(OC)c(S(=O)(=O)Nc2ccccc2O)c1	10µM*	/	/	-2%	/	/	?	?	-2
COc1ccc(/C=C2\CCCc3c2nc2ccccc2c3C(=O)O)cc1OC	/	?	-25%	/	5%	/	/	/	/
CCc1ccc(NC(=O)c2cnn(-c3c(C)cccc3C)c2C2CCNCC2)cc1	2%	/	28%	-5%	/	/	/	/	/
Cc1cc(C)cc(C(=O)N/N=C/c2ccoc2)c1	2%	0%	-2%	-18%	-2%	/	/	/	/
O=C(O)c1cc(-c2ccc(-c3ccc(F)cc3)o2)nc2ccccc12	11%	-1%	?	-12%	-7%	20*	/	/	/
Cc1ccc2nc(N3CCN(c4cccc(C(F)(F)F)c4)CC3)c3nnnn3c2c1	8%	/	14%	3%	/	/	/	/	/
NS(=O)(=O)c1ccc(CNS(=O)(=O)c2cc(C(=O)O)ccc2Cl)cc1	11µM*	3%	-8%	-9%	-1%	/	5.8µM*	-1	-12
CCC(Sc1nc2cc3c(cc2c(=O)n1CCCC(=O)NCc1ccc2c(c1)OCO2)OCO3)C(=O)NCCCOC (stereo not drawn)	10%	/	-1%	0%	/	/	/	/	/
CC(NC(=O)c1sc2cc([N+](=O)[O-])ccc2c1Cl)C(C)(C)C (stereo not drawn)	-13%	-1%	?	i	?	3.6*	/	/	/
C=CCc1cccc2cc(C(=O)O)c(=O)oc12	6%	-2%	-17%[0.501 µM]	-9%	3%	/	/	/	/
O=[N+]([O-])c1ccc(N2CCN(c3ccccc3Cl)CC2)cn1	-9%	1%	-13%	-1%	5%	/	/	/	/
CCN(CC(=O)Nc1c(F)cccc1F)C(=O)/C=C/c1ccc2ccccc2n1	10µM*	-1%	?	?	?	23*	/	/	/
